DT40 TDP1 no CPT = qHTS for Inhibitors of human tyrosyl-DNA phosphodiesterase 1 (TDP1): qHTS in cells in absence of CPT; DT40 Tdp1-/- hTDP1 cells, no CPT, ATP luminescence, 48 h; 420,000 tested, 15% active; Potency, µM (series often up to 46.2 µM), for inactives: at the highest dose activity change, negative = growth inhibition, most hits filed as inhibitors; AID 686978, 2013; note: potency is the fitted concentration of half-maximal effect; nearly all actives have a fitted effect of over 55% in size
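Growth of hTDP1-complemented DT40 Tdp1-knockout cells is measured by ATP luminescence after at least 48 hr compound exposure at 37 °C, with DMSO substituting for the 20 nM CPT used in the parallel screen.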
LDHA inh = blocks human lactate dehydrogenase A | AID 1347041 | activity change, % (values are at about 110 or 230 µM) | purified LDHA, NADH/diaphorase-resazurin fluorescence; active compounds read low | 480,000 tested, 0.15% active; in the data active = activity change below about -30%; inconclusive = mostly about -25% to -30%;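 note: plate controls were DMSO wells for no effect and wells without enzyme for full effect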
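Enzyme activity of human lactate dehydrogenase 5 (2 nM; 0.06 mM NADH, 0.2 mM pyruvate, 5 min, RT) is measured via a resazurin/diaphorase fluorescence readout of residual NADH.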
Gal4-VP16 FLuc = Gal4-VP16 reporter inhibition counter-screen; Drosophila S2 Gal4-VP16 UAS-luciferase, luminescence, 20 h; Potency, µM (titrated, usually from 53.6 µM), without a hit: top-dose activity, negative = inhibition, usual class: inhibitors; 310,000 tested, 3.5% active; AID 2546;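 note: Gal4-VP16 expression switched on by copper sulfate through the metallothionein promoter; potency is the fitted concentration of half-maximal effect; nearly all actives have a fitted effect of over 50% in size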
IL-1B inflam inh = inhibitors of inflammasome signaling (IL-1 beta secretion); THP-1 LPS/ATP IL-1B secretion, AlphaLISA, 16 h; active compounds read low; 360,000 tested, 4.7% active; activity change, % at 57.5 µM; in the data active = activity change below about -50%; inconclusive = mostly about -30% to -49%
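THP-1 cells pretreated 1 hr with compounds (up to 57.5 uM final), then stimulated with LPS (250 ng/mL final) plus ATP (1.25 mM final); secreted IL-1B measured by AlphaLISA after 16 hr, decreased signal indicating inhibition.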
RORg inh = blocks mouse ROR gamma transcriptional activity; P51450; Potency, µM (series often up to 53.6 µM), inactives show at the highest dose activity change, negative = inhibition, hits mostly inhibitors; 310,000 tested, 5.4% active; Drosophila S2 Gal4-RORgamma UAS-luciferase reporter, 20 h; note: potency is the fitted concentration of half-maximal effect; nearly all actives have a fitted effect of over 60% in size
Target sequence (P51450 whole entry, looked up, the tested form may be a part): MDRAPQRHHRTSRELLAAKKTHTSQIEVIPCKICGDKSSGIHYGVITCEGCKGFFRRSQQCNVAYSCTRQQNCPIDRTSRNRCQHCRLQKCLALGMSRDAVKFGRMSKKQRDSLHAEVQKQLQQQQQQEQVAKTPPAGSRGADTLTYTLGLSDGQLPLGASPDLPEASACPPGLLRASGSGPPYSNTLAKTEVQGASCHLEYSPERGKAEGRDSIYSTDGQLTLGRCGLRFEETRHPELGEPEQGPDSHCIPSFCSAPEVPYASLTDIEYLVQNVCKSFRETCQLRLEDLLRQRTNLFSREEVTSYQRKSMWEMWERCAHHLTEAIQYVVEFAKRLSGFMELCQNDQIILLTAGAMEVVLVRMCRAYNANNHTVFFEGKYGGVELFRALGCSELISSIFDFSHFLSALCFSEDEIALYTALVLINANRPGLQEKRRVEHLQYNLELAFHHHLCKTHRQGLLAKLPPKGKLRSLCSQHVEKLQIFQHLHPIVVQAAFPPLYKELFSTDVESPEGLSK
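Drosophila S2 cells stably expressing Gal4-DBD/mouse RORγ fusion under metallothionein promoter plus UAS-luciferase; compound 1 h, then 700 uM CuSO4 induction for 20 h at ambient temperature; inhibition read as reduced luminescence.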
DT40 TDP1 CPT = DT40-hTDP1 cell growth loss with CPT | chicken DT40 Tdp1-/-;hTDP1 cells + 20 nM CPT, ATP luminescence, 48 h | Potency, µM (doses to about 46.2 µM), for inactives: at the highest dose activity change, negative = growth inhibition, usual class: inhibitors | 420,000 tested, 12% active | AID 686979; note: potency is the fitted concentration of half-maximal effect; nearly all actives have a fitted effect of over 55% in size
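Chicken DT40 Tdp1-/- cells stably complemented with human TDP1 were seeded at 400 cells/well in medium containing 20 nM camptothecin, exposed to pin-transferred compounds, and grown at 37 °C for at least 48 hr. Viability was read as ATP luminescence.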
An asterisk follows results filed as active; i = inactive; ? = inconclusive; . = not tested or not shown; ! = not active in a repeat. Most compounds without a hit are left out; they make up all but 18% or so of the library. Unless noted, calls come from the whole dose curve; as a rule, active = well fitted curve in the direction sought with a large enough effect; inconclusive = small, poorly fitted or top-dose-only effect, or another doubt; inactive = no such curve, though single readings can be large; an effect the other way counts as inactive or inconclusive. Unless noted, % is set by controls: 0 for no effect and ±100 for the full control effect.

SMILES | DT40 TDP1 no CPT | LDHA inh | Gal4-VP16 FLuc | IL-1B inflam inh | RORg inh | DT40 TDP1 CPT
Cc1cccc(C)c1NC(=O)C1C(c2ccc3c(c2)OCO3)=Nc2ccccc2N1C(=O)c1cccc2ccccc12 (stereo not given) | 7.3µM* | 5 | . | -1 | . | 6.5µM*
CCCc1cnc(Nc2nc(C(N)Cc3ccc(C(F)(F)F)cc3)cs2)nc1 (stereo not given) | 21µM* | -12 | . | ? | . | ?
O=C(Nc1ccc(I)cc1)C1CCCCC1 | . | 6 | . | . | . | .
CCCN1C(=O)S/C(=C/c2ccc(N3CCOCC3)o2)C1=O | 16µM* | 24 | -14% | -91* | -2% | 26µM*
Cc1cnc(C(=O)Oc2ccc(Br)cc2)cn1 | . | 0 | . | . | . | .
CCc1ccc(NC(=O)CC2C(=O)N(c3ccc(Cl)cc3)C(=O)N2C2CCCC2)cc1 (stereo not given) | 18µM* | -3 | . | . | . | ?
Cc1ccc(C)c(N2CCN(c3nc4ccccc4c(=O)n3-c3ccccc3)CC2)c1 | 9.2µM* | -3 | . | . | . | 10µM*
Cc1cccc(C(=O)Nc2nn3c(-c4cccc(C)c4)nnc3s2)c1 | . | -24 | . | . | . | .
Cc1cc(C)cc(NC(=O)NCc2nc(-c3ccccc3)oc2C)c1 | . | 5 | . | . | . | .
CCSc1nnc(-c2cccc(S(=O)(=O)N(C)C)c2)n1-c1cc(OC)ccc1OC | ? | -2 | -6% | 9 | 0% | 14µM*
O=C(NCCNc1ccc(Cl)cc1[N+](=O)[O-])c1ccccc1F | 21µM* | -2 | -7% | -7 | 32% | -18%
CCOc1ccccc1NC(=O)CSc1nnc(CNC(=O)COc2ccc(Cl)cc2)o1 | -19% | -5 | 4% | -22 | 25% | -17%
Cc1ccc(S(=O)(=O)N(Cc2ccc(C#N)cc2)c2nc3nc(C)cc(C)n3n2)cc1 | . | 6 | . | . | . | .
CC(C1CC1)N(Cc1ccccc1)S(=O)(=O)c1ccc(Cl)cc1 (stereo not given) | . | 9 | . | . | . | .
CC(=O)NCCNC(=O)C1Cc2c(-c3ccc4c(c3)OCO4)ccnc2O1 (stereo not given) | -10% | -6 | . | 40 | . | -9%
Cc1ccc(S(=O)(=O)N(C)C)cc1NC(=S)NC(C)CCC(C)C (stereo not given) | 21µM* | 3 | ? | 18 | 13µM* | 23µM*
Cc1cccc(-c2noc(CN(C(=O)COc3ccc(C(C)C)cc3)C(C)C)n2)c1 | 16µM* | 4 | . | . | . | ?
Nc1c(C(=O)Nc2ccc(Cl)c(C(=O)O)c2)sc2nc3c(cc12)CCCC3 | 15% | 6 | -19% | 10 | ? | -1%
COc1ccc(N2CCN(C(=O)c3ccc4c(c3)N(Cc3cc(C)ccc3C)C(=O)c3ccccc3S4=O)CC2)cc1 (stereo not given) | 12µM* | -5 | . | . | . | 15µM*
CCOc1c(Cl)cc(/C=N/NC(N)=S)cc1OC | 23µM* | -5 | 16µM* | 155 | 7.1µM* | ?
CCOc1ccc(S(=O)(=O)c2c(C(=O)c3ccc(C)c(C)c3)cnc3ccccc23)cc1 | 15µM* | -19 | . | . | . | 16µM*
COC(=O)CC1(c2ccc(OC)cc2)C(=O)c2ccccc2C1=O | ? | 3 | 2% | 25 | 3% | 2%
CCOC(=O)C(=CNc1cc(C)nn1-c1ccccc1)C(=O)OCC | 16µM* | 3 | 1% | 10 | 5% | 21µM*
CCc1c(C)sc(NC(=O)c2ccc(Cl)c(Cl)c2)c1C#N | . | -1 | . | . | . | .
C=CCNCCOc1ccc(C(C)(C)c2ccccc2)cc1 | ? | -17 | -7% | ? | -16% | ?
SMILES | DT40 TDP1 no CPT | LDHA inh | Gal4-VP16 FLuc | IL-1B inflam inh | RORg inh | DT40 TDP1 CPT
COc1ccc(CCNC(=O)CCc2c(C)nc3cc(-c4ccccc4OC)nn3c2C)c(OC)c1 | 16µM* | 1 | . | . | . | ?
CCOc1ccc(C(=O)Nc2scc(-c3ccc(F)cc3)c2C(=O)OC)cc1 | . | -20 | . | . | . | .
COCCn1c(SCC(=O)/C=C2\N(C)c3ccccc3C2(C)C)nnc1-c1ccncc1 | 23µM* | 2 | ? | ? | ? | 23µM*
COc1ccc(C2C=C(c3ccccc3)Nc3nnnn32)cc1 (stereo not given) | ? | -1 | 1% | 2 | 7% | -18%
CC/C(=C(\c1ccccc1)c1ccc(OCCN(C)C)cc1)c1ccccc1 | 18µM* | -5 | 32µM*! | -72*! | 10µM*! | 21µM*
NS(=O)(=O)c1ccc(NC(=S)NC(=O)C2CCCCC2)cc1 | -4% | -1 | 6% | 3 | 0% | -7%
CCN(CC)CCN(C(=O)C1=COCCO1)c1nc2cc(C)cc(C)c2s1 | ? | -1 | -19% | 0 | -18% | ?
Cn1c(=O)n(C)c2cc(NS(=O)(=O)c3ccc(F)cc3)c(NCc3ccccc3)cc21 | 15µM* | 20 | . | . | . | 9.2µM*
COc1ccc(Cl)cc1NC(=O)c1ccc(F)c(S(=O)(=O)N2CCCC2)c1 | . | 3 | . | . | . | .
CCOC(=O)c1c(C)oc2nc(C)nc(NCCc3ccc(OCC)cc3)c12 | 5.2µM* | -4 | . | . | . | 6.5µM*
Cc1cccc(Cn2c(NC3CCCC3)nc3c2c(=O)[nH]c(=O)n3C)c1 | 23µM* | 1 | . | -14 | . | ?
Cc1ccccc1OCCSc1nc2cc(S(=O)(=O)N(C)C)ccc2o1 | . | 8 | . | . | . | .
COc1cc2c(NC3CCN(C(C)C)CC3)nc(N3CCCN(C)CC3)nc2cc1OCCOCCN1CCCC1 | 14µM* | 7 | . | . | . | 10µM*
CCOc1cc(Br)cc2cc(C(=O)NCc3ccccc3)c(=O)oc12 | . | -1 | . | . | . | .
Cc1ccc(C2(O)CN(c3ccccc3)C3=[N+]2CCS3)cc1 (stereo not given) | ? | -2 | 3% | -76* | ? | ?
O=C(Nc1ncn(Cc2cccc(C(F)(F)F)c2)n1)c1ccn(COc2ccc(Cl)cc2)n1 | . | 0 | . | . | . | .
CCc1cc(CC)n(-c2nc3c(c(=O)n(CC(N)=O)c(=O)n3C)n2CC(C)C)n1 | . | 3 | . | . | . | .
O=C1c2ccccc2C(=O)c2[nH]c(=O)[nH]c21 | 1.8µM* | 29 | 7.1µM* | ? | 4µM* | 2.1µM*
CC(=O)O[C@H]1C2OC(=O)C(C)=C2[C@@H]2OC(=O)[C@]3(CCC4OC41C)OC23 (stereo not given in full) | ? | -5 | 7% | -72* | -13% | 15µM*
